The panel holds about 83,000 compounds, 20% with a hit somewhere; the sample as a whole holds those more often.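 How to read the values: 0–100, growth inhibition (40 = 60% inhibited); 0, no net growth; -100 to 0, cell death (-40 = 40% of starting cells died; -100 = all dead).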 Calls of active or inactive are those of the source. The calls were made as follows: active = growth percent below 10; inactive = the rest.
How the values were obtained:
Assay in all cases: NCI-60 one-dose screen, 48 h (100 = growth as untreated, 0 = no growth, -100 = all killed)
Settings in all cases: 10 µM unless noted
NCI-H23 lung = tested on: NCI-H23 lung
NCI-H226 lung = tested on: NCI-H226 lung
NCI-H322M lung = tested on: NCI-H322M lung
HOP-62 NSCLC = tested on: HOP-62 NSCLC
NCI-H460 lung = tested on: NCI-H460 lung
HOP-92 NSCLC = tested on: HOP-92 NSCLC
NCI-H522 lung = tested on: NCI-H522 lung
A549/ATCC NSCLC = tested on: A549/ATCC NSCLC
786-0 renal = tested on: 786-0 renal
COLO 205 colon = tested on: COLO 205 colon

Measured: growth

COC(=O)[C@@H](Cc1c[nH]c2ccccc12)NC(=O)[C@H](Cc1ccccc1)NCc1ccncc1
inactive: NCI-H23 lung 97.4% | NCI-H226 lung 94.1% | NCI-H322M lung 92.8% | HOP-62 NSCLC 93.7% | NCI-H460 lung 104% | HOP-92 NSCLC 91.5% | NCI-H522 lung 73.5% | A549/ATCC NSCLC 83.9% | 786-0 renal 104% | COLO 205 colon 107%

COc1ccc(CNc2c3ccccc3nc3ccccc23)cc1OC
active: NCI-H460 lung 6.17% | HOP-92 NSCLC -9.67% | COLO 205 colon 5.3%
inactive: NCI-H23 lung 15.1% | NCI-H226 lung 27.9% | NCI-H322M lung 29.8% | HOP-62 NSCLC 34.5% | NCI-H522 lung 18.2% | A549/ATCC NSCLC 16.3% | 786-0 renal 25.4%

COc1cc(/C=C2\C(=O)N(CCOc3cc(O)c4c(=O)cc(-c5ccccc5)oc4c3)c3ccccc32)cc(OC)c1O
inactive: NCI-H23 lung 77.6% | NCI-H226 lung 90.4% | NCI-H322M lung 90.7% | HOP-62 NSCLC 68.7% | NCI-H460 lung 66.1% | HOP-92 NSCLC 80.5% | NCI-H522 lung 60.1% | A549/ATCC NSCLC 85% | 786-0 renal 75.6% | COLO 205 colon 93.3%

Nc1nc(N)c2c(n1)NC(c1cccc(Nc3ccnc4cc(C(F)(F)F)ccc34)c1)CC(c1ccc(Cl)cc1)=N2 (stereo not given)
inactive: NCI-H23 lung 64.7% | NCI-H226 lung 82.7% | NCI-H322M lung 89.3% | HOP-62 NSCLC 52% | NCI-H460 lung 20.4% | HOP-92 NSCLC 34.5% | NCI-H522 lung 32.6% | A549/ATCC NSCLC 40.8% | 786-0 renal 68.9% | COLO 205 colon 29.5%

CCCCCCCCCCCCCCCCCCOc1ccccc1CC(=O)OCC[N+]1(C)CCCCC1
inactive: NCI-H23 lung 29.8% | NCI-H226 lung 28.1% | NCI-H322M lung 84.6% | HOP-62 NSCLC 70% | NCI-H460 lung 62.2% | NCI-H522 lung 33.3% | A549/ATCC NSCLC 42.2% | 786-0 renal 31.2% | COLO 205 colon 55.6%
active: HOP-92 NSCLC -9.25%

CCOC(=O)c1c(Nc2nc3ccccc3s2)sc2c1CCC(=O)C2
inactive: NCI-H23 lung 26.3% | NCI-H226 lung 91.9% | NCI-H322M lung 85% | HOP-62 NSCLC 66.4% | NCI-H460 lung 34% | HOP-92 NSCLC 85.4% | A549/ATCC NSCLC 68.8% | 786-0 renal 66% | COLO 205 colon 65.9%
active: NCI-H522 lung 8.13%

CN1CCN(Cc2ccc(NC(=O)c3cncc(C#Cc4cnc(N)c5ncccc45)c3)cc2Cl)CC1
inactive: NCI-H23 lung 57.3% | NCI-H226 lung 56.5% | NCI-H322M lung 116% | HOP-62 NSCLC 89.8% | HOP-92 NSCLC 75.6% | NCI-H522 lung 85.2% | A549/ATCC NSCLC 74.7% | COLO 205 colon 70.3%
active: NCI-H460 lung 3.07% | 786-0 renal -78.2%

O=C(O)c1cc2ccccc2s1
inactive: NCI-H23 lung 101% | NCI-H226 lung 98.2% | NCI-H322M lung 110% | HOP-62 NSCLC 96.9% | NCI-H460 lung 104% | HOP-92 NSCLC 90% | NCI-H522 lung 107% | A549/ATCC NSCLC 104% | 786-0 renal 106% | COLO 205 colon 113%

C=C(c1ccc(OC)c(/C=C/C(=O)c2cc(OC)c(OC)c(OC)c2)c1)c1cc(OC)c(OC)c(OC)c1
inactive: NCI-H322M lung 17.9% | HOP-62 NSCLC 11.5% | HOP-92 NSCLC 40.2%
active: NCI-H23 lung -33.2% | NCI-H226 lung -38% | NCI-H460 lung -30.6% | NCI-H522 lung -19.3% | A549/ATCC NSCLC 9.3% | 786-0 renal -64.3% | COLO 205 colon -13.6%

O=C1CCc2c(sc3[nH]c(=S)n(-c4cc(C(F)(F)F)cc(C(F)(F)F)c4)c(=O)c23)C1
inactive: 786-0 renal 18.1%
active: NCI-H23 lung -10.7% | NCI-H226 lung -19% | NCI-H322M lung 9.28% | HOP-62 NSCLC -27.1% | NCI-H460 lung 5% | HOP-92 NSCLC -61.8% | NCI-H522 lung -46.6% | A549/ATCC NSCLC 5.85% | COLO 205 colon -80%

CC(=O)Cc1nsc(NC(=O)c2cc(-c3cc(Cl)ccc3Cl)oc2C)n1
inactive: NCI-H23 lung 99.5% | NCI-H226 lung 94.5% | NCI-H322M lung 104% | HOP-62 NSCLC 102% | NCI-H460 lung 103% | HOP-92 NSCLC 112% | NCI-H522 lung 90.2% | A549/ATCC NSCLC 98.8% | 786-0 renal 97% | COLO 205 colon 115%

Cc1cc([N+](=O)[O-])ccc1NC(=O)c1ccc2c(c1)nc(-c1ccccc1)n2C1CCCCC1
inactive: NCI-H23 lung 91.5% | NCI-H226 lung 93% | NCI-H322M lung 80% | HOP-62 NSCLC 91.8% | NCI-H460 lung 87.3% | HOP-92 NSCLC 117% | NCI-H522 lung 63.1% | A549/ATCC NSCLC 78.8% | 786-0 renal 86.7% | COLO 205 colon 73.2%

COc1ccc(S(=O)(=O)NC2c3ccccc3CC2O)cc1OC (stereo not given)
inactive: NCI-H23 lung 103% | NCI-H226 lung 102% | NCI-H322M lung 109% | HOP-62 NSCLC 102% | NCI-H460 lung 109% | HOP-92 NSCLC 109% | NCI-H522 lung 99% | A549/ATCC NSCLC 102% | 786-0 renal 104% | COLO 205 colon 119%

CCOC(=O)C1=CCC(n2cc(F)c(=O)[nH]c2=O)O1 (stereo not given)
inactive: NCI-H23 lung 101% | NCI-H226 lung 103% | NCI-H322M lung 127% | HOP-62 NSCLC 122% | NCI-H460 lung 97.8% | HOP-92 NSCLC 107% | NCI-H522 lung 112% | A549/ATCC NSCLC 102% | 786-0 renal 107% | COLO 205 colon 109%

COc1ccc(NC(=O)CSc2oc(-c3ccccc3)nc2S(=O)(=O)c2ccc(Cl)cc2)c(OC)c1
active: NCI-H226 lung 1.45%
inactive: NCI-H23 lung 73% | NCI-H322M lung 83% | HOP-62 NSCLC 51% | NCI-H460 lung 44.7% | HOP-92 NSCLC 39.6% | NCI-H522 lung 41.4% | A549/ATCC NSCLC 49.2% | 786-0 renal 35.7% | COLO 205 colon 82.4%

C=C(c1ccc(C(=O)O)c(F)c1)c1cc2c(cc1C)C(C)(C)C=CC2(C)C
inactive: NCI-H23 lung 76.2% | NCI-H226 lung 65.5% | NCI-H322M lung 90.7% | HOP-62 NSCLC 70% | NCI-H460 lung 82.1% | HOP-92 NSCLC 62.4% | NCI-H522 lung 61.5% | A549/ATCC NSCLC 38.1% | 786-0 renal 89.2% | COLO 205 colon 107%

Cc1ccc(NC(=O)c2ccc(Nc3ncnc4c3cnn4-c3cccc(F)c3)cc2)cc1
inactive: NCI-H23 lung 99.6% | NCI-H226 lung 96.5% | NCI-H322M lung 103% | HOP-62 NSCLC 94.7% | NCI-H460 lung 102% | HOP-92 NSCLC 102% | NCI-H522 lung 96% | A549/ATCC NSCLC 99.9% | 786-0 renal 95.8% | COLO 205 colon 109%

COC(=O)c1nc(-c2ccccc2)oc1S(=O)(=O)NCC(c1ccc(Cl)cc1)N1CCCCC1 (stereo not given)
inactive: NCI-H23 lung 84.4% | NCI-H226 lung 88.5% | NCI-H322M lung 97.2% | HOP-62 NSCLC 90.9% | NCI-H460 lung 85.6% | HOP-92 NSCLC 48.8% | NCI-H522 lung 25.6% | A549/ATCC NSCLC 85.3% | 786-0 renal 59.8% | COLO 205 colon 72.1%

O=[N+]([O-])c1ccc(Oc2cccc3c(Oc4ccc([N+](=O)[O-])cc4[N+](=O)[O-])cccc23)c([N+](=O)[O-])c1
inactive: NCI-H23 lung 75.3% | NCI-H226 lung 83.9% | NCI-H322M lung 92.4% | HOP-62 NSCLC 79.6% | NCI-H460 lung 93.4% | HOP-92 NSCLC 62% | NCI-H522 lung 74.6% | A549/ATCC NSCLC 83% | 786-0 renal 108% | COLO 205 colon 102%

CCOC(=O)C1=C(C)N(C)C(=O)N(C)C1c1ccccc1 (stereo not given)
inactive: NCI-H23 lung 96.7% | NCI-H226 lung 93.3% | NCI-H322M lung 98.6% | HOP-62 NSCLC 81.7% | NCI-H460 lung 101% | HOP-92 NSCLC 78.5% | NCI-H522 lung 86.9% | A549/ATCC NSCLC 104% | 786-0 renal 100% | COLO 205 colon 98.5%

Cc1cccc(CN(Nc2ccccc2)c2ccccc2)n1
inactive: NCI-H23 lung 104% | NCI-H226 lung 103% | NCI-H322M lung 96.7% | HOP-62 NSCLC 99.8% | NCI-H460 lung 101% | HOP-92 NSCLC 65% | NCI-H522 lung 103% | A549/ATCC NSCLC 93.1% | 786-0 renal 107% | COLO 205 colon 111%

Nc1ncc(-c2ccc3ncnc(N4CCc5cc(F)c(Cl)cc54)c3c2)cc1C(F)(F)F
inactive: NCI-H23 lung 47.6% | NCI-H226 lung 28.3% | NCI-H322M lung 19.8% | HOP-62 NSCLC 33.1% | NCI-H460 lung 28.2% | HOP-92 NSCLC 10.1% | NCI-H522 lung 20.3% | A549/ATCC NSCLC 21.4% | 786-0 renal 15.8% | COLO 205 colon 41.8%

COC(=O)[C@H]1Cc2c([nH]c3ccccc23)[C@H](c2ccc3c(c2)OCO3)N1
inactive: NCI-H23 lung 99.7% | NCI-H226 lung 98.5% | NCI-H322M lung 98.9% | HOP-62 NSCLC 107% | NCI-H460 lung 106% | HOP-92 NSCLC 84.9% | NCI-H522 lung 83.2% | A549/ATCC NSCLC 105% | 786-0 renal 98.5% | COLO 205 colon 118%

O=c1ccc2nc(-c3ccccc3)nn(-c3ccccn3)c-2c1
active: NCI-H522 lung -59.7% | COLO 205 colon -68.8%
inactive: NCI-H23 lung 90.8% | NCI-H226 lung 91.9% | NCI-H322M lung 102% | HOP-62 NSCLC 95.9% | NCI-H460 lung 106% | HOP-92 NSCLC 55.8% | A549/ATCC NSCLC 103% | 786-0 renal 63.5%

Cc1[nH]c(C2CC(c3ccc(C(F)(F)F)c(F)c3)=NN2C)c(C)c1C(=O)NCC(F)(F)F (stereo not given)
inactive: NCI-H23 lung 95.4% | NCI-H226 lung 93.3% | NCI-H322M lung 92.7% | HOP-62 NSCLC 106% | NCI-H460 lung 101% | HOP-92 NSCLC 114% | NCI-H522 lung 88.9% | A549/ATCC NSCLC 95.5% | 786-0 renal 109% | COLO 205 colon 114%

O=C1C=CC2(O)OC(c3ccccc3)CC(=O)C2=C1O (stereo not given)
active: NCI-H522 lung -17%
inactive: NCI-H23 lung 79.2% | NCI-H226 lung 99.7% | NCI-H322M lung 90% | HOP-62 NSCLC 86.5% | NCI-H460 lung 93.6% | HOP-92 NSCLC 93.8% | A549/ATCC NSCLC 85.6% | 786-0 renal 93.6% | COLO 205 colon 118%

— PubChem BioAssay (NCI)
